Measured values: PubChem BioAssay AID1159580 (chemical genetic matrix, 2015)
Several values for one entry are separate records, joined by “and”; a condition that tells them apart may be missing. Identical values can stand only once. Hit rate of the full screen: of about 5,500 compounds, about 2,000 (36%) were called active. Roughly 18% stayed inconclusive and do not appear here. Rule as the data show it: active = normalized growth mostly below about 0.91 (no sharp cut-off); inconclusive = no clear call, values can overlap the other calls; inactive = mostly above about 0.92. Some of the results follow.

Test: chemical genetic growth profiling, strain panel (AID 1159580);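 also: tested at 20 µM; growth read once vehicle control cultures reached saturation at 30 °C; 1 = growth at the plate median or of vehicle wells; lower values mean less growth of the strain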
Conditions: S. cerevisiae deletion strains, growth OD

Measured: normalized growth

Cn1c(=O)c2c(ncn2C)n(C)c1=O
inactive: locus YAL013W, strain DEP1, hits give low values 0.997 | locus YAL021C, strain ccr4, hits give low values 1.01 | locus YAL026C, strain drs2, hits give low values 0.975 | locus YAL030W, strain snc1, hits give low values 0.97 | locus YAL040C, strain CLN3, hits give low values 1.02 | locus YBL061C, strain skt5, hits give low values 0.962 | locus YBR009C, strain hhf1, hits give low values 0.94 | locus YBR021W, strain FUR4, hits give low values 1.01 | locus YBR023C, strain chs3, hits give low values 0.978 | locus YBR171W, strain sec66, hits give low values 0.94 | locus YBR229C, strain ROT2, hits give low values 0.998 | locus YBR231C, strain swc5, hits give low values 0.989 | locus YBR279W, strain paf1, hits give low values 0.982 | locus YCL011C, strain gbp2, hits give low values 0.922 | locus YCL016C, strain dcc1, hits give low values 0.936 | locus YCL029C, strain bik1, hits give low values 1.02 | locus YCL061C, strain MRC1 (second series), hits give low values 1.01 | locus YCL061C, strain MRC1, hits give low values 0.98 | locus YCL069W, strain vba3, hits give low values 0.973 | locus YCR088W, strain abp1, hits give low values 0.983 | locus YDL005C, strain med2, hits give low values 0.99 | locus YDL035C, strain GPR1, hits give low values 1.02 | locus YDL040C, strain nat1, hits give low values 0.987 | locus YDL074C, strain BRE1, hits give low values 1.03 | locus YDL101C, strain DUN1, hits give low values 0.999 | locus YDL134C, strain PPH21, hits give low values 0.992 | locus YDL185W, strain tfp1, hits give low values 1.02 | locus YDL192W, strain arf1, hits give low values 1 | locus YDR001C, strain nth1, hits give low values 0.966 | locus YDR069C, strain doa4, hits give low values 0.961 | locus YDR101C, strain arx1, hits give low values 1.04 | locus YDR137W, strain rgp1, hits give low values 0.943 | locus YDR150W, strain NUM1, hits give low values 0.998 | locus YDR159W, strain sac3, hits give low values 0.961 | locus YDR162C, strain NBP2, hits give low values 0.998 | locus YDR195W, strain ref2 0.99 | locus YDR297W, strain sur2, hits give low values 0.98 | locus YDR318W, strain mcm21, hits give low values 0.99 | locus YDR334W, strain swr1, hits give low values 0.914 | locus YDR335W, strain msn5, hits give low values 0.969 | locus YDR363W, strain ESC2, hits give low values 0.985 | locus YDR388W, hits give low values 1 | locus YDR392W, strain spt3, hits give low values 0.942 | locus YDR502C, strain sam2, hits give low values 1.01 | locus YEL003W, strain gim4, hits give low values 0.979 | locus YEL037C, strain rad23, hits give low values 0.972 | locus YEL061C, strain CIN8 (second series), hits give low values 0.977 | locus YEL061C, strain CIN8, hits give low values 0.996 | locus YER002W, strain NOP16, hits give low values 1.01 | locus YER015W, strain faa2, hits give low values 0.971 | locus YER016W, strain bim1, hits give low values 0.948 | locus YER110C, hits give low values 1.01 | locus YER111C, strain swi4, hits give low values 0.949 | locus YER155C, strain BEM2 (second series), hits give low values 1 | locus YER155C, strain BEM2, hits give low values 0.994 | locus YER167W, strain BCK2, hits give low values 1 | locus YFR010W, strain ubp6, hits give low values 0.96 | locus YGL078C, strain dbp3, hits give low values 1.02 | locus YGL086W, strain mad1, hits give low values 1.01 | locus YGL167C, strain pmr1, hits give low values 0.945 | locus YGL173C, strain kem1, hits give low values 0.938 | locus YGL227W, strain vid30, hits give low values 0.97 | locus YGL240W, strain doc1, hits give low values 0.987 | locus YGL248W, strain PDE1, hits give low values 1 | locus YGL253W, strain hxk2, hits give low values 0.982 | locus YGR078C, strain PAC10, hits give low values 0.995 and 0.992 | locus YGR135W, strain pre9, hits give low values 0.999 | locus YGR229C, strain SMI1, hits give low values 0.995 | locus YGR252W, strain gcn5, hits give low values 1.01 | locus YHR013C, strain ard1, hits give low values 0.947 | locus YHR027C, strain rpn1, hits give low values 0.932 | locus YHR030C, strain SLT2, hits give low values 1 and 1.02 | locus YHR079C, strain IRE1 (second series), hits give low values 1.01 | locus YHR079C, strain IRE1, hits give low values 0.993 | locus YHR094C, strain hxt1, hits give low values 1.01 | locus YHR129C, strain ARP1, hits give low values 0.996 | locus YHR142W, strain chs7, hits give low values 0.899 | locus YHR200W, strain rpn10, hits give low values 1.02 | locus YIL066C, strain RNR3, hits give low values 1.01 | locus YIL073C, strain SPO22, hits give low values 1.04 | locus YIL125W, strain kgd1, hits give low values 1.01 | locus YIR030C, strain dcg1, hits give low values 0.999 | locus YJL092W, strain hpr5, hits give low values 0.956 | locus YJL095W, strain BCK1 (second series), hits give low values 0.967 | locus YJL095W, strain BCK1, hits give low values 0.985 and 1.04 | locus YJL115W, strain asf1, hits give low values 0.939 | locus YJL129C, strain trk1, hits give low values 0.95 | locus YJL134W, strain LCB3, hits give low values 1 | locus YJL154C, strain vps35, hits give low values 0.976 | locus YJL164C, strain tpk1, hits give low values 0.964 | locus YJL166W, strain qcr8, hits give low values 0.977 | locus YJL168C, strain set2, hits give low values 0.997 | locus YJL187C, strain SWE1 (second series), hits give low values 1.01 | locus YJL187C, strain SWE1, hits give low values 0.966
